MITF act = increases MITF-driven TRPM1 promoter luciferase signal; SK-MEL-5 TRPM1-promoter luciferase, 24 h; % of positive control, neutral wells = 0; activation, % at 12.5 µM; 0.75% of 300,000 active; AID 588334;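 active = mean activation of at least 80% with every replicate also reaching 80%; inconclusive = mean reaches 80% but some replicate falls short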
esBAF inh = SWI/SNF esBAF complex inhibition; reporter increase, % at 12.5 µM; 2% of 350,000 active; mouse ES cells, Bmi1-luciferase knock-in reporter, 24 h; 100% = twice the neutral-well signal; in the data active = activation above about 40%; inconclusive = no clear call, values can overlap the other calls;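 also: a rise in the Bmi1 reporter signal indicates esBAF inhibition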
Wnt bcat act = Wnt/beta-catenin pathway activation; Wnt/beta-catenin reporter cell assay, activator, plate reader; activation, % at 9.35 µM; 1.2% of 300,000 active; AID 743398; in the data active = activation above about 30%, passing the limit was not always enough; inconclusive = no clear call, values can overlap the other calls
Env fusion inh = HIV envelope-mediated fusion inhibition; inhibition, % at 12.3 µM; 1.1% of 360,000 active; HeLa-JRFL Env/CEM21 cell fusion, luciferase; AID 651610;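 active = mean replicate inhibition score of at least 50 and every replicate individually at or above 50; inconclusive = only one of the two criteria met; inactive = mean below 50 and not all replicates reaching 50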
miR-122 sensor = inhibitors of miR-122 in Huh7 cells. 0.3% of 340,000 active. AID 602342. activation (reporter increase), % at 12.5 µM. Huh7 miR-122 Renilla luciferase sensor, 48 h; neutral wells = 0, positive control = 100;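 active = mean replicate activation score at least 90 and every replicate individually at or above 90; inconclusive = only one of the two criteria met; inactive = neither criterion met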;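 also: higher luciferase means less miR-122 activity so hits act as miR-122 inhibitors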
Numbers stand for hits; ! = not active in a repeat; [ ] = dose if it differs, or a comment. Compounds with a hit are over-represented: about 3.4% of the library has one in this group of screens.

How did C[C@H](CO)N1C[C@H](C)[C@H](CN(C)C(=O)Nc2cccc3ccccc23)Oc2ncc(C#CCC3CCCC3)cc2C1=O do in these assays?
esBAF inh: inactive; miR-122 sensor: inactive

How did O=S(=O)(NCC1CCCO1)c1ccc(S(=O)(=O)N(Cc2ccccc2F)C2CCCCC2)cc1 (configuration not stated) do in these assays?
MITF act: inactive; esBAF inh: inactive; Wnt bcat act: inactive; Env fusion inh: 59; miR-122 sensor: inactive

What do the screens show for `C[C@H]1CN([C@@H](C)CO)C(=O)CCCn2cc(nn2)CO[C@H]1CN(C)Cc1cccc(O)c1`?
esBAF inh: inactive; Env fusion inh: inactive; miR-122 sensor: inactive

Results for Cc1ccc(-c2cn(-c3ccccc3)c(=S)[nH]2)cc1C ?
MITF act: 123; esBAF inh: inconclusive; Wnt bcat act: 38; Env fusion inh: inactive

How did Cc1cccc(OCCNc2ccc(C(F)(F)F)cc2[N+](=O)[O-])c1 do in these assays?
MITF act: 90; Env fusion inh: inactive

How did CCOC(=O)c1c(Nc2ccc(Cl)cc2)sc(/C=C2\C=Nc3ccccc32)c1O do in these assays?
MITF act: inactive; esBAF inh: inactive; Wnt bcat act: inactive; Env fusion inh: inactive; miR-122 sensor: 106.8!

How did C[C@H](NC(=O)C[C@H]1C=C[C@H](NC(=O)Cc2ccccn2)[C@H](CO)O1)c1ccccc1 do in these assays?
esBAF inh: inactive

Results for Cn1c(CN2CCCCC2)nc2cc(NC(=O)c3ccc(Cl)cc3)ccc21 ?
MITF act: inactive; esBAF inh: inconclusive; Env fusion inh: 79; miR-122 sensor: inactive

Results for O=C(C[C@@H]1C[C@H]2c3cc(NS(=O)(=O)c4ccc(F)cc4)ccc3O[C@H]2[C@@H](CO)O1)NCc1ccc(Cl)cc1 ?
esBAF inh: inactive; Env fusion inh: inactive; miR-122 sensor: inactive

What do the screens show for `O=C(C1CCCC1)N1[C@@H](CO)[C@@H]2c3ccccc3N(S(=O)(=O)c3ccccc3)C[C@@H]21`?
esBAF inh: inactive; miR-122 sensor: inactive

How did CC(=NNc1ccc2ccccc2n1)c1ccccn1 do in these assays?
Wnt bcat act: inactive; Env fusion inh: 110

How did COc1cccc(OCc2cc(C(=O)N(C)Cc3nccn3C)no2)c1 do in these assays?
MITF act: inconclusive; esBAF inh: 69; Wnt bcat act: inactive; Env fusion inh: inactive; miR-122 sensor: inactive

How did COc1ccc(NC(=O)c2cc(C)on2)cc1 do in these assays?
MITF act: inactive; esBAF inh: inactive; Wnt bcat act: 34.0; Env fusion inh: inactive; miR-122 sensor: inactive

Results for O=C(Nc1ccccc1N1CCCCC1)c1ccc(F)cc1 ?
MITF act: inactive; esBAF inh: inactive; miR-122 sensor: inactive

What do the screens show for `O=C(N[C@@H]1CC[C@H](CCn2cc(C3CCCCC3)nn2)O[C@H]1CO)c1cccnc1`?
esBAF inh: inactive; Env fusion inh: inactive

How did Oc1ccc(-c2nnc(-c3ccc(O)cc3)nn2)cc1 do in these assays?
esBAF inh: inactive; Wnt bcat act: 76.9; Env fusion inh: inactive; miR-122 sensor: inactive

Results for COc1ccc(/C=N/Nc2nc3ccccc3o2)cc1O ?
MITF act: inactive; esBAF inh: inactive; Wnt bcat act: 62; Env fusion inh: inactive; miR-122 sensor: inactive

What do the screens show for `COc1ccccc1S(=O)(=O)N[C@@H]1CC[C@@H](CCNC(=O)C2CCC2)O[C@H]1CO`?
esBAF inh: inactive; Env fusion inh: inactive

What do the screens show for `COc1ccc(S(=O)(=O)Nc2ccc3c(c2)OC[C@@H](C)N(C(=O)NC(C)C)C[C@@H](C)[C@H](OC)CN(C)C3=O)cc1`?
esBAF inh: inactive; Env fusion inh: inactive

What do the screens show for `Cc1ccc(S(=O)(=O)Nc2ccc3c(c2)C(=O)N([C@H](C)CO)C[C@@H](C)[C@H](CN(C)C(=O)Nc2ccccc2)OCCCC[C@@H](C)O3)cc1`?
esBAF inh: inactive; Env fusion inh: inactive; miR-122 sensor: inactive

How did COc1cccc(C(=O)Nc2ccc3c(c2)OC[C@H](C)N(CC2CC2)C[C@@H](C)[C@@H](OC)CN(C)C3=O)c1 do in these assays?
esBAF inh: inactive; miR-122 sensor: inactive

Results for C[C@@H]1CCCCO[C@@H](CN(C)Cc2ccc(C(F)(F)F)cc2)[C@H](C)CN([C@H](C)CO)C(=O)c2cc(NC(=O)Nc3ccc(C(F)(F)F)cc3)ccc2O1 ?
esBAF inh: inactive; Env fusion inh: 70[16.7 µM]; miR-122 sensor: inactive

Results for O=S(=O)(NCC(Nc1ccccc1)c1ccccc1)c1ccc(Cl)cc1 (configuration not stated) ?
MITF act: inactive; Wnt bcat act: inactive; Env fusion inh: 98.4; miR-122 sensor: inactive
